In the library only some 0.99% were active in any assay of this set; here they are far more common.
RECQ1 helicase: inhibitors of human RECQ1 DNA helicase; P46063; Potency, µM (doses to about 57.3 µM), usual class: inhibitors; RECQ1 DNA unwinding, red fluorescence kinetic read; AID 2549; 240,000 compounds, 0.54% hits; further: nearly all actives have a fitted effect of over 30% in size
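50 nM RECQ1T1 preincubated 15 min with compound in Tris pH 8.0 buffer with MgCl2, DTT, Tween-20 and 2.5 ug/ml poly(dI-dC); started with 200 nM TAMRA/BHQ-2 forked duplex and 2 mM ATP. Unwinding read as fluorescence (525/598 nm), two reads 2 h apart.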
BLM inh: blocks DNA unwinding by human BLM helicase; P54132; recombinant BLM DNA unwinding, fluorescence dequenching; Potency, µM (highest dose often 56.1 µM), most hits filed as inhibitors; 350,000 compounds, 0.2% hits; further: nearly all actives have a fitted effect of over 35% in size
L3MBTL1 inh: inhibitors of human L3MBTL1 | Q9Y468 | AlphaScreen L3MBTL1–H3K9me1 peptide binding | 230,000 compounds, 0.66% hits | Potency, µM (doses to about 57.1 µM), actives largely listed as inhibitors; further: nearly all actives have a fitted effect of over 60% in size
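Read-out is AlphaScreen signal from streptavidin donor and nickel chelate acceptor beads (10 ug/mL final each) bridging L3MBTL1 (50 nM) and biotinylated K9-monomethylated H3(1-15) peptide (75 nM), after 30 min compound exposure at room temperature.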
WRN inhibitor: inhibitors of human WRN helicase | WRN helicase unwinding, fluorescent forked duplex, kinetic | Potency, µM (series often up to 114 µM), actives largely listed as inhibitors | 360,000 compounds, 0.46% hits; further: nearly all actives have a fitted effect of over 55% in size
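WRN at 20 nM final was preincubated with compound for 15 min at room temperature; reaction started with 100 nM forked duplex oligonucleotide carrying fluorophore and quencher plus 2 mM ATP (final). Unwinding followed kinetically by red fluorescence (ex 525/em 598 nm).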
FEN1 inh: blocks human flap endonuclease 1 | P39748 | Recombinant FEN1 flap cleavage, fluorescence, 15 min | Potency, µM (series often up to 114 µM), hits mostly inhibitors | 390,000 compounds, 0.35% hits; further: nearly all actives have a fitted effect of over 65% in size
Target sequence (P39748 whole entry, looked up): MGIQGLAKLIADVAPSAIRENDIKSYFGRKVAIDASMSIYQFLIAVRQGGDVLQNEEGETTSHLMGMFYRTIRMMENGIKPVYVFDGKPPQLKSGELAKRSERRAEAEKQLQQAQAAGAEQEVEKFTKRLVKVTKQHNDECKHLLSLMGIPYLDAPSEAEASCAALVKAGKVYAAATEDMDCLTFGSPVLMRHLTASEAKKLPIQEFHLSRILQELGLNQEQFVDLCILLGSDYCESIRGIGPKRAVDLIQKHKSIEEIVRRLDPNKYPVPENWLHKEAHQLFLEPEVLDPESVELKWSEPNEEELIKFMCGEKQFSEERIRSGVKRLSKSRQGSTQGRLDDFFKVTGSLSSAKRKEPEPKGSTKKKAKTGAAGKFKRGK
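Concentration–response screening of FEN1 (10 nM): 15 min compound preincubation at room temperature, reaction started with 50 nM substrate and read at 0 and 15 min. Corrected, normalized data were fitted by a four-parameter Hill equation.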
Large screens that a line does not name were inactive. The call rests on the fitted dose curve; in most records, active means well fitted curve in the direction sought with a large enough effect; inconclusive means small, poorly fitted or top-dose-only effect, or another doubt; inactive means no such curve, though single readings can be large; an effect the other way counts as inactive or inconclusive.

Cc1ccc(F)cc1NC(=O)N1CCN(c2ccnc3cc(Cl)ccc23)CC1	none (no result: L3MBTL1 inh)
COc1ccccc1C(=O)OC1CCCN(C)C1 (centres undefined)	none (no result: RECQ1 helicase, L3MBTL1 inh)
CCc1nnc(NC(=O)COc2ccc3ccccc3c2)s1	none (no result: RECQ1 helicase, L3MBTL1 inh)
Cn1cccc1CNC(=O)Nc1ccccc1	none (no result: L3MBTL1 inh)
CC(C)(C)C1CCc2c(sc(NC(=O)C3c4ccccc4Oc4ccccc43)c2C(N)=O)C1 (centres undefined)	none (no result: RECQ1 helicase, L3MBTL1 inh, WRN inhibitor)
Cc1onc(-c2ccccc2)c1C(=O)Nc1nnc(COc2ccc(Cl)cc2)s1	WRN inhibitor 56.2µM
Cc1ccc(S(=O)(=O)/N=C2/NC(=O)/C(=C\c3ccccc3)S2)cc1	WRN inhibitor inconclusive (no result: RECQ1 helicase, BLM inh)
CCc1cc(-c2n[nH]c(C)c2-c2nc3ccccc3n2C)c(O)c(CN2CCN(C)CC2)c1O	none
CC(C)CCNC(=O)CSc1c2c(nc3ccc(Cl)cc13)CCCC2	none (no result: RECQ1 helicase, L3MBTL1 inh, WRN inhibitor)
N#Cc1cnn2ccc(-c3cc(N4CCOCC4)ccc3[N+](=O)[O-])nc12	L3MBTL1 inh inconclusive
CN1CCN(c2ccc(NC(=S)NC(=O)/C=C/c3ccco3)cc2)CC1	none (no result: RECQ1 helicase, L3MBTL1 inh)
CC(=O)[C@@H]1[C@H]2[C@H](C(=O)[C@H]3OC[C@@H]2O3)[C@H]2C=Cc3ccccc3N21	RECQ1 helicase 31.6µM (no result: L3MBTL1 inh, WRN inhibitor, FEN1 inh)
COc1ccc(-c2noc(CSc3nc(N)c(-c4ccccc4)c(=O)[nH]3)n2)cc1OC	none
CCC(Sc1nnc(C)n2c1cc1sccc12)C(=O)Nc1ccccc1F (centres undefined)	none (no result: RECQ1 helicase, L3MBTL1 inh, WRN inhibitor)
O=C(COC(=O)c1c2c(nc3ccccc13)/C(=C\c1ccco1)CC2)NC1CCCC1	WRN inhibitor 44.7µM, FEN1 inh inconclusive (no result: RECQ1 helicase, BLM inh, L3MBTL1 inh)
COc1ccc(C2CC=C(C(C)=O)CN2S(=O)(=O)c2ccccc2)cc1 (centres undefined)	none (no result: RECQ1 helicase, BLM inh, L3MBTL1 inh, FEN1 inh)
CCCCNC(=O)N1CCN(c2ccnc3cc(Cl)ccc23)CC1	WRN inhibitor 50.1µM, FEN1 inh inconclusive (no result: RECQ1 helicase, L3MBTL1 inh)
CCCCCCCCCC[n+]1ccc(/C=C/c2c(C)[nH]c3ccccc23)cc1	FEN1 inh 79.4µM (no result: RECQ1 helicase, BLM inh, L3MBTL1 inh, WRN inhibitor)
COc1ccc(NC(=O)CSc2nnc(N)n2CC(=O)Nc2ccc(OC)cc2)cc1	none (no result: L3MBTL1 inh)
C/C(=N/NC(=O)c1cc(O)c(O)c(O)c1)c1ccc([N+](=O)[O-])cc1	L3MBTL1 inh 18µM, WRN inhibitor inconclusive, FEN1 inh inconclusive
CCN(CC)c1ccc(C=C2C(=O)OC3(CCCCC3)OC2=O)cc1	RECQ1 helicase 32µM, WRN inhibitor 50µM, FEN1 inh inconclusive
O=c1oc2cc([N+](=O)[O-])ccc2nc1/C=C(\O)c1cccc(Br)c1	FEN1 inh 25µM (no result: L3MBTL1 inh)
COc1cccc(-n2nnnc2S(C)(=O)=O)c1	WRN inhibitor 50µM (no result: L3MBTL1 inh)
C=CCSC1=N/C(=C\c2cc(OCC)c(OC(C)=O)c([N+](=O)[O-])c2)C(=O)S1	L3MBTL1 inh 1.41µM, FEN1 inh 56.2µM
CCCCCn1c(=N)n(CC(O)COc2ccccc2OC)c2ccccc21 (centres undefined)	L3MBTL1 inh 5µM
COc1cnc(-c2ccccn2)nc1Oc1ccccc1Cl	none
Cc1ccc(NC(=O)c2cc3nc(C)cc(C)n3n2)cc1	none (no result: L3MBTL1 inh)
N#Cc1ccc(C(CC(=O)O)N2Cc3ccccc3C2=O)cc1 (centres undefined)	none (no result: RECQ1 helicase, L3MBTL1 inh)
Cc1noc(C)c1NC(=O)Nc1ccc2c(c1)C(=O)N([C@H](C)CO)C[C@H](C)[C@@H](CN(C)C(=O)Nc1c(C)noc1C)O2	none (no result: RECQ1 helicase, BLM inh)
COc1c(O)cc2c(c1O)C1OC(CO)C(O)C(O)C1OC2=O (centres undefined)	none (no result: RECQ1 helicase, BLM inh)
O=C1COc2cc(S(=O)(=O)NCc3ccco3)c(Cl)cc2N1	L3MBTL1 inh 31.6µM (no result: RECQ1 helicase, WRN inhibitor)
O=[N+]([O-])c1cc(Cl)ccc1Nc1ccccc1	L3MBTL1 inh 28µM (no result: RECQ1 helicase)
Cc1cc2cc3c(=O)[nH]c(=O)cc-3n(CC(O)C(O)C(O)CO)c2cc1C (centres undefined)	WRN inhibitor 56.2µM (no result: RECQ1 helicase, BLM inh, L3MBTL1 inh, FEN1 inh)
Cc1c(NC(=O)/C(C#N)=C/c2ccccc2)c(=O)n(-c2ccccc2)n1C	none (no result: L3MBTL1 inh)

Compound activity deposited in PubChem BioAssay by National Center for Advancing Translational Sciences (NCATS).
